# Laboratory results taken from PubChem BioAssay (NCATS).
# Inconclusive results are not listed. A call without a number means that no potency is given here. Activity calls are given as the source filed them. Calls come from the whole dose curve; as a rule, active = well fitted curve in the direction sought with a large enough effect; inconclusive = small, poorly fitted or top-dose-only effect, or another doubt; inactive = no such curve, though single readings can be large; an effect the other way counts as inactive or inconclusive.
# Key:
# [1] = biological target: Metallo-beta-lactamase type 2 (Klebsiella pneumoniae) (UniProt C7C422); experiment: qHTS to identify inhibitors of the New Delhi Metallo-beta-lactamase (NDM): assay validation screen against the NCATS LOPAC Collection (AID 1794843); note: potency is the fitted concentration of half-maximal effect
# Sequence of Metallo-beta-lactamase type 2 (Klebsiella pneumoniae) (C7C422 whole entry, looked up): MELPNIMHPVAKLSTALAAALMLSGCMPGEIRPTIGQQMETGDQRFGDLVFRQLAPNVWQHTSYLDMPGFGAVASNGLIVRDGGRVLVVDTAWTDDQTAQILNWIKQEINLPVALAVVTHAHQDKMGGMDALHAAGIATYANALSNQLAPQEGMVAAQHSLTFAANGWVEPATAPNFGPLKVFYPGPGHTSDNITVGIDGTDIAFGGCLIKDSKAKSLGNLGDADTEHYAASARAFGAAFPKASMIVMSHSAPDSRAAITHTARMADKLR
# In short: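 Nitrocefin hydrolysis (50 uM substrate stock) by NDM-1, 2 nM final, was followed by 485 nm absorbance after compound preincubation; buffer was 50 mM HEPES pH 7.0, 1 uM ZnSO4, 0.01% Tween20.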
# [2] = biological target: Glutathione peroxidase 1 (Homo sapiens) (UniProt P07203); experiment: Primary qHTS Assay for Inhibitors of Recombinant Selenoprotein Glutathione Peroxidase 1 (GPX1) (AID 1845191); note: nearly all actives have a fitted effect of over 65% in size; note: potency is the fitted concentration of half-maximal effect
# Sequence of Glutathione peroxidase 1 (Homo sapiens) (P07203 whole entry, looked up): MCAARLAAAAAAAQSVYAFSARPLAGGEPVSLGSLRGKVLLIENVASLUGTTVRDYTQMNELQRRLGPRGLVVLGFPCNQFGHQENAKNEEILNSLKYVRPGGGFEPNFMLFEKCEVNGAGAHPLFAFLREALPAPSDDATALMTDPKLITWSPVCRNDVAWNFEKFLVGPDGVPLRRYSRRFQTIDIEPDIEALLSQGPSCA
# In short: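 10 nM GPX1 + cpd, 30 min RT; start w/ 1 mM GSH, 0.5 mM cumene hydroperoxide, 0.5 mM NADPH, 100 nM GR, 0.01% BSA; buffer 50 mM Tris-HCl pH 7.5, 2 mM EDTA, 150 mM NaCl; Fl 340/450, 0 & 15 min.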
# [3] = biological target: Phospholipid hydroperoxide glutathione peroxidase GPX4 (Homo sapiens) (UniProt P36969); experiment: Primary qHTS Assay for Inhibitors of Recombinant Selenoprotein Glutathione Peroxidase 4 (GPX4) (AID 1845192); note: nearly all actives have a fitted effect of over 65% in size
# Sequence of Phospholipid hydroperoxide glutathione peroxidase GPX4 (Homo sapiens) (P36969 whole entry, looked up): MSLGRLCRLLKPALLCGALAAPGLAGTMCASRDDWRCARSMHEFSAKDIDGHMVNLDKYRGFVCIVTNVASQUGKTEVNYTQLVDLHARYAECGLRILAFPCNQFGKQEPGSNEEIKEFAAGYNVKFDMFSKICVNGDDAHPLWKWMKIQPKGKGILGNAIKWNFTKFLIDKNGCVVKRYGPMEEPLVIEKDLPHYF
# In short: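 NADPH consumption, followed by fluorescence at 340/450 nm between 0 and 15 min, reports GPX4 activity via coupled glutathione reductase (100 nM). Enzyme 200 nM was pre-exposed to compound 30 min; 0.5 mM cumene hydroperoxide and 1 mM GSH served as substrates.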
Structure (SMILES),Potency [1],Potency [2],Potency [3]
C[C@H](N)Cc1cccc(C(F)(F)F)c1,inactive,inactive,inactive
OCc1cnc[nH]1,inactive,inactive,inactive
CCCn1c(=O)c2[nH]c(C3CCCC3)nc2n(CCCOC(=O)c2ccc(S(=O)(=O)F)cc2)c1=O,inactive,inactive,inactive
NCC(CP(=O)(O)O)c1ccc(Cl)cc1 (centres undefined),inactive,inactive,–
OC1CCCCC1N1CCC(c2ccccc2)CC1 (centres undefined),inactive,inactive,inactive
O=[N+]([O-])/C=C/c1ccc2c(c1)OCO2,inactive,inactive,–
CC(=O)NBr,inactive,inactive,inactive
CC(C)(C)c1cc(C=C(C#N)C#N)cc(C(C)(C)C)c1O,inactive,inactive,inactive
CC(C)NP(=O)(NC(C)C)OP(=O)(NC(C)C)NC(C)C,inactive,inactive,–
COc1ccc(CNC(=O)/C=C/c2ccc3[nH]cc(CCN(C)C)c3c2)cc1,inactive,inactive,–
[Cl-].[Cl][Pt].[NH2-].[NH2-].c1ccncc1,3.98 µM (active),inactive,–
Clc1ccc(N2CC3CCC(C2)N3)nn1,inactive,inactive,inactive
O=S1(=O)N(CCN2CC=C(c3c[nH]c4cc(F)ccc34)CC2)c2cccc3c2N1CCC3,inactive,inactive,–
CCn1cnc2c(Nc3cccc(Cl)c3)nc(N[C@@H]3CCCC[C@@H]3N)nc21,inactive,inactive,inactive
C=CCN1C[C@@H](C)N([C@H](c2ccc(C(=O)N(CC)CC)cc2)c2cccc(OC)c2)C[C@@H]1C,inactive,inactive,inactive
NC(N)=NOCC[C@H](N)C(=O)O,inactive,inactive,inactive
CN1CC[C@@]2(C)c3cc(O)ccc3N(C)C12 (some centres undefined),inactive,inactive,inactive
O=[N+]([O-])c1ccc2nc(N3CCNCC3)ccc2c1,inactive,inactive,–
O=C1/C(=C/c2ccccc2)C[C@@]2(O)[C@H]3Cc4ccc(O)c5c4[C@@]2(CCN3CC2CC2)[C@H]1O5,inactive,inactive,inactive
c1ccc2c(c1)[I+]c1ccccc1-2,inactive,inactive,inactive
c1ccc2c(N3CCNCC3)cccc2c1,inactive,inactive,inactive
C[C@]12Cc3cn4c(nc3C=C1CCC1C2CC[C@@]2(C)[C@H]1CC[C@@]2(O)C#N)nc1ccccc14 (some centres undefined),inactive,inactive,–
CN1CCC(c2c[nH]c3ccc(O)cc23)CC1,inactive,inactive,–

Structure (SMILES),Potency [1],Potency [2],Potency [3]
Nc1cc2c(ncn2CCOCP(=O)(O)O)c(=O)[nH]1,inactive,inactive,–
NC(=O)CI,inactive,inactive,inactive
CC(N)[C@H](O)c1ccc(O)c(O)c1 (some centres undefined),inactive,inactive,inactive
C[N+](C)(C)CC#CCOC(=O)Nc1cccc(Cl)c1,inactive,inactive,inactive
CN(C(=O)Cc1ccc(Cl)c(Cl)c1)C(CN1CCCC1)c1cccc(OCC(=O)O)c1 (centres undefined),inactive,inactive,inactive
COc1ccc2[nH]c3c(c2c1)CCNC3,inactive,inactive,inactive
C[N+]1(C)CCN(c2ccccc2)CC1,inactive,inactive,inactive
NC(Cc1cc(O)c(O)cc1O)C(=O)O (centres undefined),3.98 µM (active),inactive,inactive
CCCN1CCc2cccc3c2[C@H]1Cc1ccc(O)c(O)c1-3,inactive,inactive,inactive
Cc1c2ccncc2c(C)c2c1[nH]c1ccccc12,inactive,inactive,inactive
NC(C(=O)O)c1cc(=O)[nH]o1 (centres undefined),inactive,inactive,–
CCCN(CCC)CCc1ccc(O)c(O)c1,inactive,inactive,inactive
C#CCN[C@H](C)Cc1ccccc1,inactive,inactive,–
CCCCCCCCCCCCCC(=O)O[C@@H]1[C@@H](C)[C@@]2(O)[C@@H](C=C(CO)C[C@@]3(O)C(=O)C(C)=C[C@@H]23)C2C(C)(C)[C@@]21OC(C)=O (some centres undefined),inactive,inactive,–
Cc1cc([C@@H]2CCCN2C)on1,inactive,inactive,inactive
COC(=O)N1CCN(C(=O)Cc2ccc(Cl)c(Cl)c2)C(CN2CCCC2)C1 (centres undefined),inactive,inactive,inactive
NCC(O)c1cc(O)c(O)cc1F (centres undefined),inactive,inactive,inactive
NC(N)=Nc1ccc2[nH]c3c(c2c1)C[C@@]1(O)[C@H]2Cc4ccc(O)c5c4[C@@]1(CCN2CC1CC1)[C@H]3O5,inactive,inactive,inactive
CN(N=O)c1cc(O)ccc1O,inactive,inactive,inactive
CCCN1CCc2cc(O)cc3c2[C@H]1Cc1ccc(O)c(O)c1-3,inactive,inactive,inactive
CC(=O)c1c(O)c(C)c(O)c(Cc2c(O)c3c(c(C(=O)/C=C/c4ccccc4)c2O)OC(C)(C)C=C3)c1O,inactive,inactive,inactive
CCCN(CCC)[C@@H]1CCc2cccc(O)c2C1,inactive,inactive,inactive
NNC(=O)c1ccc(O)cc1,inactive,inactive,inactive

Structure (SMILES),Potency [1],Potency [2],Potency [3]
CN1CC[C@@]2(C)c3cc(OC(=O)Nc4ccccc4)ccc3N(C)[C@@H]12,inactive,inactive,inactive
CCC1C(C)=NN=C(c2ccc(OC)c(OC)c2)c2cc(OC)c(OC)cc21 (centres undefined),–,inactive,–
N[C@@]1(C(=O)O)CC[C@@H](C(=O)O)C1,inactive,inactive,inactive
Cc1o[nH]c(=O)c1CC(N)C(=O)O (centres undefined),inactive,inactive,inactive
O=[N+]([O-])c1cc(O)c(O)c([N+](=O)[O-])c1,inactive,inactive,inactive
CN1C2CCC1CC(OC(c1ccccc1)c1ccccc1N)C2 (centres undefined),inactive,inactive,inactive
CC1CCC(C(C)C)C(OC(=O)c2ccccc2N)C1 (centres undefined),–,inactive,–
O=[N+]([O-])c1cc(I)c(O)c(I)c1,–,inactive,–
CN1CCc2cc(O)cc3c2[C@H]1Cc1ccc(O)c(O)c1-3,inactive,inactive,inactive
O=C1CC[C@@]2(O)C3Cc4ccc(O)c5c4C2(CCN3CC2CC2)[C@H]1O5 (some centres undefined),inactive,inactive,inactive
CC1(C(=O)O)C2CCC(O2)C1(C)C(=O)O (centres undefined),inactive,inactive,inactive
CO[C@H]1CC=C2CCN3CCC4=C(CC(=O)OC4)[C@]23C1,inactive,inactive,inactive
c1ccc2sc(SNC3CCCCC3)nc2c1,–,28.2 µM (active),–
Clc1cc(I)cc(Cl)c1NC1=NCCN1,inactive,inactive,inactive
C[C@@H](CO)NC(=O)[C@@H]1C=C2c3cccc4[nH]cc(c34)C[C@H]2N(C)C1,–,inactive,–
NCCCP(=O)(O)O,inactive,inactive,inactive
C[C@H]1C2Cc3ccc(O)cc3[C@@]1(C)CCN2CC1CC1,inactive,inactive,inactive
C[C@H](Cc1ccc2c(c1)OC(C(=O)O)(C(=O)O)O2)NC[C@H](O)c1cccc(Cl)c1,inactive,inactive,inactive
C[C@H](N)CN1CCc2ccc(Br)cc21,inactive,inactive,inactive
CCS(=O)(=O)Nc1cccc(C(=C2CCCCC2)c2cnc[nH]2)c1,inactive,inactive,inactive
CCOC(=O)c1ncn2c1[C@@H]1CCCN1C(=O)c1cc(OC)ccc1-2,inactive,inactive,inactive
CCCC[N+]1(C)C2CC(OC(=O)[C@H](CO)c3ccccc3)CC1C1OC12 (some centres undefined),–,inactive,–
FC(F)OC(F)(F)C(F)Cl (centres undefined),–,inactive,–

Structure (SMILES),Potency [1],Potency [2],Potency [3]
C[N+]1(C)CCc2cc3c(cc2[C@H]1[C@@H]1OC(=O)c2c1ccc1c2OCO1)OCO3,inactive,inactive,inactive
C[N+]1(C)C2CCC1CC(OC(=O)c1c[nH]c3ccccc13)C2 (centres undefined),inactive,inactive,inactive
C[C@]12CC[C@H](OS(=O)(=O)O)CC1=CC[C@@H]1[C@@H]2CC[C@]2(C)C(=O)CC[C@@H]12,–,inactive,–
CC(N)Cc1c[nH]c2ccc(OCc3cccs3)cc12 (centres undefined),–,inactive,–
CCCN1CCC[C@@H](c2cccc(O)c2)C1,inactive,inactive,inactive
CN(N=O)c1ccc(O)c(O)c1,12.6 µM (active),inactive,inactive
COc1ccc(OC)c(C(O)C(C)N)c1 (centres undefined),inactive,inactive,inactive
C[C@]12CCC(=O)C=C1C=C[C@@H]1[C@@H]2CC[C@@]2(C)[C@H]1CC[C@@]2(O)CCC(=O)O,–,inactive,–
CN1[C@H]2CC[C@@H]1[C@@H](C(=O)O)[C@@H](OC(=O)c1ccccc1)C2,–,inactive,inactive
COc1ccc2c(c1O)-c1cccc3c1[C@@H](C2)N(C)CC3,–,inactive,inactive
C[C@@H]1O[C@@H](O[C@H]2C[C@@H](O)[C@]3(CO)[C@@H]4C(CC[C@]3(O)C2)[C@@]2(O)CC[C@H]([C@@H]3COC(=O)C3)[C@@]2(C)C[C@H]4O)[C@H](O)[C@H](O)[C@H]1O (some centres undefined),–,inactive,inactive
O=c1[nH]cc(N(CCCl)CCCl)c(=O)[nH]1,–,inactive,inactive
O=C1OC2(c3cc(Br)c(O)cc3Oc3c2cc(Br)c(O)[c]3[Hg])c2ccccc21 (centres undefined),–,inactive,–
CC(C)CCC(=O)O[C@H]1CC[C@H]2[C@@H]3CCC4=CC(=O)CC[C@]4(C)[C@H]3CC[C@]12C,–,inactive,inactive
C[N+](C)(C)CCOC(=O)CBr,–,inactive,inactive
CCN1C[C@@]2(COC)C3[C@@H](OC)C4[C@@H]1C3([C@@H]1C[C@]3(O)[C@H](OC(=O)c5ccccc5)[C@@H]1[C@]4(OC(C)=O)[C@@H](O)[C@@H]3OC)[C@H](OC)C[C@H]2O,–,inactive,inactive
COc1ccc2[nH]cc(CCN)c2c1,–,inactive,inactive
NC(=O)c1ccc(OCC(O)CN2CC=C(c3ccc(F)cc3)CC2)cc1 (centres undefined),–,inactive,–
NCCc1ccc(S(=O)(=O)F)cc1,–,inactive,inactive
CC12NC(Cc3ccccc31)c1ccccc12 (centres undefined),–,inactive,inactive
Ic1ccccc1CNC1C2CCN(CC2)C1C(c1ccccc1)c1ccccc1 (centres undefined),–,inactive,inactive
CCCCNCC(O)c1ccc(O)cc1 (centres undefined),–,inactive,inactive
